PP1 counter = PP1-alpha (human) inhibition in PP5 counter-screen | P62136 | purified PP1alpha, OMFP fluorescence | inhibition, % at 6.7 µM | 320,000 compounds, 0.9% hits | AID 2235;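 active = inhibition above the mean inhibition of all tested compounds plus 3 SD, computed separately for each screening campaign, cut at about 15% in these data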
Target sequence (P62136 whole entry, looked up): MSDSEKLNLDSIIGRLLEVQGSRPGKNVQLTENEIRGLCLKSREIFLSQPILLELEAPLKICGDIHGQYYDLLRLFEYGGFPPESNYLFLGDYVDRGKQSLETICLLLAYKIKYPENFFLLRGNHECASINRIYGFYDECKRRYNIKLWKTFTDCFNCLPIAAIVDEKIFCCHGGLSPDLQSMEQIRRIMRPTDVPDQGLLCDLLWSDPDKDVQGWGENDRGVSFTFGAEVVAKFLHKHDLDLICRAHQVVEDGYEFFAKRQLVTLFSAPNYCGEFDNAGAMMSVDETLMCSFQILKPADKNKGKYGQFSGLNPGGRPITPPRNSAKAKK
Granule exo inh = blocks lytic granule exocytosis; inhibition, % at 10 µM; AID 651702; TALL-104 LAMP-1 surface exposure, flow cytometry; cells stimulated with thapsigargin and PMA; 360,000 compounds, 0.66% hits;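 active = inhibition above about 55%, limit read from the data; inconclusive = no clear call, values can overlap the other calls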
SKKanGAS inh = blocks kanamycin growth of S. pyogenes SKKanGAS strain; inhibition, % at 7.5 µM; BacTiter-Glo, 6 h; 300,000 compounds, 1.3% hits;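 active = mean replicate score, as percent of positive control median, at least 50; inconclusive = mean below 50 but one replicate at or above 50; inactive = mean and every replicate below 50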;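 note: strain carries kanamycin resistance gene driven by streptokinase promoter and grows in 40 µg/ml kanamycin; loss of luminescence reflects streptokinase promoter inhibition or plain growth inhibition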
IDE cell inh = cellular human IDE inhibition. P14735. HEK cells, FAbetaB cleavage, fluorescence polarization. inhibition, % at 5.59 µM. 320,000 compounds, 0.41% hits. AID 434962;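 active = percent inhibition above the average of all tested compounds plus 3 SD, set per screening campaign, cut at about 16% in these data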;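 note: IDE supplied by intact live HEK cells; FP after avidin binding of uncleaved biotin substrate so inhibition keeps polarization high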
IDE cell activ = boosts human insulin-degrading enzyme activity in HEK cells. P14735. FAbeta-B cleavage, fluorescence polarization; 0% vehicle, 100% cell-free pure enzyme wells. activation, % at 5.96 µM. 340,000 compounds, 0.073% hits. AID 493087;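 active = activation above the mean of all tested compounds plus 3 SD, set per screening campaign, cut at about 17% in these data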
PP5 inh = PP5 (human) phosphatase inhibition | purified PP5c, OMFP substrate fluorescence | 320,000 compounds, 0.18% hits | AID 1987 | P53041 | inhibition, % at 6.7 µM;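 active = inhibition above the campaign's mean inhibition across all tested compounds plus 3 SD, cut at about 9.5% in these data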
A number is an active result; 0 = inactive; ? = inconclusive; - = no result given. Most compounds without a hit are left out; they make up all but 2.8% or so of the library.

SMILES	PP1 counter	Granule exo inh	SKKanGAS inh	IDE cell inh	IDE cell activ	PP5 inh
O=S(=O)(Nc1ccc(-c2csc(-c3ccccc3)n2)cc1)c1ccc(F)cc1	0	0	98	0	0	0
COC(=O)c1ccc(Oc2nc3ccccc3n3c(C)nnc23)cc1	0	0	53	0	0	0
CC(C)(C)OC(=O)C[C@@H]1C/C=C\C[C@@H](CC(=O)N(CCO)Cc2ccccc2)C(=O)NC[C@@H](c2ccccc2)OC1=O	-	0	-	0	0	-
C=CCn1c(Sc2ncc([N+](=O)[O-])s2)n[nH]c1=O	0	58	0	0	0	0
COc1ccc(OC)c(CN2C(=O)CN(S(C)(=O)=O)CC2(C)C(=O)NC(C)C)c1 (centres undefined)	-	0	-	-	-	-
Clc1ccc(-c2n[nH]c3c2CCC3)cc1Cl	0	0	88	0	0	0
CCOc1cc(N2CCOCC2)c(OCC)cc1NC(=O)COC(=O)/C=C/c1ccc(OC(F)F)cc1	0	0	0	0	0	0
CCC1=C(c2ccc(OC)cc2)CCC(C(=O)O)C1C (centres undefined)	-	0	-	-	0	-
Cc1nn(C)c(C(=O)Nc2ccc(S(=O)(=O)NC34CC5CC(CC(C5)C3)C4)cc2)c1Br	0	0	53.2	0	0	0
Cc1ccc(C)c(N/C=C(\C#N)c2nc3ccccc3o2)c1	0	0	0	0	0	0
COc1cc(-c2cc(C(=O)Nc3cccc(S(=O)(=O)N(C)C)c3)c3ccccc3n2)cc(OC)c1OC	0	0	0	0	0	0
Nc1c(C(=O)CSc2nc3ccccc3o2)c(=O)[nH]c(=O)n1C1CC1	0	0	-	0	27	0
O=C(Nc1ccccc1F)NC1CC1	0	0	0	0	0	0
O=C(O)CCCN1C(=O)/C(=C\c2ccc(-c3nc4ccccc4s3)o2)SC1=S	0	76.2	?	0	0	0
CCOC(=O)/C(C#N)=C\c1ccc(CC)s1	0	0	0	0	0	0
C/C(=N\NC(=O)c1cc(-c2cccs2)nc2ccccc12)c1ccccn1	0	0	90.5	0	0	0
COc1cccc(-c2nc(NCc3ccco3)c3ccccc3n2)c1O	0	0	0	0	0	0
O=C(c1cccc(COc2ccc(Cl)cc2Cl)c1)N1CCN(c2ccccn2)CC1	0	0	53	0	0	0
CCOC(=O)C1=CCN(S(=O)(=O)c2ccc(C)cc2)C1c1cccc(F)c1 (centres undefined)	-	0	-	-	-	-
O=C(NC(=S)NNC(=O)c1ccccc1O)c1ccco1	0	0	65	0	0	0
CCOc1cc(/C=C2/SC(=S)N(CC(=O)O)C2=O)ccc1OC(=O)c1cccs1	0	0	0	0	0	0
CCOc1ccc(/C=C2/Sc3ccc(C(=O)N4CCOCC4)cc3N(C)C2=O)cc1OC	0	0	68	0	0	0
CCOC(=O)c1ccc2c(c1)n(CC)c(/C=C/N(C)c1ccccc1)[n+]2CC	0	0	0	0	0	0
CCOC(=O)c1ccc(CNCc2ccc(Br)cc2)cc1	0	0	0	0	0	0
CCCn1c(=O)c(C(=O)Nc2ccccc2N)c(O)c2ccccc21	-	0	-	-	-	-
SMILES	PP1 counter	Granule exo inh	SKKanGAS inh	IDE cell inh	IDE cell activ	PP5 inh
Cc1cccc(N2C(=O)CC(Sc3nc(C)cc(C)n3)C2=O)c1 (centres undefined)	0	0	0	0	0	0
Cc1ccc(OCC(=O)NNC(=S)NC(=O)C(C)(C)C)c(Br)c1	0	0	90	0	0	0
COc1ccc(-c2nn(-c3ccccc3)cc2/C=C2/SC(=S)N(Cc3ccco3)C2=O)c(C)c1	0	0	0	0	0	0
CCOC(=O)C1CSC(CC(=O)Nc2ccc(OC(F)(F)F)cc2)C(=O)N1 (centres undefined)	0	0	0	0	0	0
O=C1C(Br)=C(c2ccccc2)C(c2ccccc2)=C1c1ccccc1	-	106	-	-	0	-
Cc1nn(Cc2c(Cl)cccc2Cl)c(C)c1NC(=O)c1cn(-c2ccccc2)nc1-c1ccccc1	0	0	63	0	0	0
Nc1sc(-c2ccccc2)cc1C(=O)N/N=C/c1ccc(Cl)cc1	0	0	95	0	-	0
O=C1/C(=C/c2c[nH]c3ccccc23)CCC/C1=C\c1c[nH]c2ccccc12	0	0	59	0	0	0
O=C(NC(=S)NNC(=O)c1ccco1)c1ccc(F)cc1	0	0	0	0	0	0
COc1cccc(CNC(=O)c2ccc(C)c(S(=O)(=O)N3CCCCC3)c2)c1	0	0	0	0	0	0
COc1ccc(/C=C(/NC(=O)c2ccccc2)C(=O)N/N=C/c2cccs2)cc1OC	0	0	0	0	0	0
O=c1cc(-c2ccccc2)[nH]n1-c1ccc([N+](=O)[O-])cc1	16	0	51	0	0	0
CCCCC(CCC(=O)O)(C(=O)OCC)c1csc(Nc2ccccc2)n1 (centres undefined)	0	0	0	0	0	0
CC(C)c1nc2sc3c(c2c(=O)[nH]1)CC(C)(C)OC3	-	0	0	-	0	-
O=C(N/N=C(\c1ccccc1)c1ccccn1)c1ccccc1Cl	0	0	65.6	0	0	0
S=c1[nH]nc(-c2cc3c(s2)-c2ccccc2CC3)o1	0	0	73	0	0	0
CCCCc1ccc(/C=C2\C(=O)c3ccccc3C(O)=C2C(=O)OCC)cc1	0	-	109	0	-	0
O=C1CCN(CCc2ccccc2)CCN1[C@H](CSc1ccccc1)c1ccccc1	0	0	0	0	0	0
CCOC(=O)C[n+]1c(C)sc2ccc(OC)cc21	0	75	0	0	0	0
Cc1ccc(NC(=O)c2ccc(C#CC3(O)CCCCC3)cc2)cc1C	0	0	51	0	0	0
CC(C)=CCC12Oc3cc(O)ccc3C1(O)Oc1cc(O)c([C@H]3C=C(C)CC(c4ccc(O)cc4O)[C@H]3C(=O)c3ccc(O)cc3O)c(O)c1C2=O (some centres undefined)	0	-	111	0	-	0
COc1cccc2c1C(=O)c1c(O)c3c(c(O)c1C2=O)CC(O)(C(=O)CO)CC3OC1CC(N(C)C)C(O)C(C)O1 (centres undefined)	-	0	-	-	0	-
S=C(NCC1CCCCC1)Nc1ccc(Oc2ccccc2)cc1	0	0	54	0	0	0
CC(c1ccccc1)C1C(C#N)=C(N)OC2=C1C(=O)CC(C)(C)C2 (centres undefined)	0	75	0	0	0	0
O=C(N/N=C/c1ccc(Cl)cc1)c1cc(-c2cccnc2)nc2ccccc12	17	0	0	0	0	0
CCN(CC(=O)NCc1ccc(Cl)cc1)C(=O)c1oc2ccccc2c1C	0	0	0	0	0	0

High-throughput results deposited in PubChem by several laboratories.
